Experimental data reported in PubChem BioAssay (NCI).
This is part of a sample that, as a whole, favours compounds with a hit. Of some 83,000 tested, about 20% had one in any assay.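 Activity criterion: percent growth below 10, measured after cells in 96-well plates were exposed to a single compound concentration for 48 hours.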 Values without a mark were called inactive. Active and inactive are the calls of the source.

Columns and labels:
Test in all cases: NCI-60 one-dose screen, 48 h (100 = growth as untreated, 0 = no growth, -100 = all killed)
Conditions in all cases: 10 µM unless noted
NCI-H23 lung = tested on: NCI-H23 lung
NCI-H226 lung = tested on: NCI-H226 lung
NCI-H322M lung = tested on: NCI-H322M lung
HOP-62 NSCLC = tested on: HOP-62 NSCLC
NCI-H460 lung = tested on: NCI-H460 lung
NCI-H522 lung = tested on: NCI-H522 lung
A549/ATCC NSCLC = tested on: A549/ATCC NSCLC
786-0 renal = tested on: 786-0 renal
COLO 205 colon = tested on: COLO 205 colon
HOP-92 NSCLC = tested on: HOP-92 NSCLC

Structure (SMILES) | growth (NCI-H23 lung) | growth (NCI-H226 lung) | growth (NCI-H322M lung) | growth (HOP-62 NSCLC) | growth (NCI-H460 lung) | growth (NCI-H522 lung) | growth (A549/ATCC NSCLC) | growth (786-0 renal) | growth (COLO 205 colon) | growth (HOP-92 NSCLC)
O=C1CCCN1c1cccc2cccnc12 | 92.9% | 98.8% | 102% | 94.4% | 102% | 96% | 99% | 97.5% | 108% | 
O=S(=O)(NCCCNc1nccc(-c2c(-c3cccc(O)c3)nc3occn23)n1)c1ccc(F)cc1 | 88.6% | 110% | 103% | 117% | 80.9% | 77.7% | 88.8% | 92.1% | 35.5% | 
COc1cc2oc(-c3cccc(C(=O)Nc4ccc(Cl)cc4)c3)cc(=O)c2c(OC)c1OC | 44.3% | 36.5% | 37% | 12.8% | 20.1% | 25.2% | 23.6% | 12% | 18% | 
CC(=O)c1c[nH]c2ccc(-c3ccnc(Nc4ccc(NC(=O)C5CCCC5)c(CN5CCOCC5)c4)n3)cc12 | -36.4% (active) | -0.452% (active) | -11.5% (active) | 2.51% (active) | -60.6% (active) | -17.9% (active) | 4.82% (active) | 0.29% (active) | -31.9% (active) | 
CC(C)(C)OC(=O)N1CCN(c2ccc(N)cc2)C(=O)C1 | 97.7% | 100% | 107% | 106% | 111% | 107% | 104% | 100% | 113% | 
CCN1C(=O)N(CC)C2C1NN=c1s/c(=C3\C(=O)Nc4ccccc43)c(=O)n12 (stereo unspecified) | 37.3% | 93.2% | 43.5% | 5.9% (active) | 9.09% (active) | 2.21% (active) | 28.8% | 27.7% | -25.1% (active) | 
Fc1ccc(-n2cc(COc3ncnc4sc5c(c34)CCCC5)nn2)cc1Cl | 96.8% | 94.4% | 100% | 96.3% | 102% | 84% | 98.4% | 98.1% | 109% | 
CN1CCN(c2cc(F)c(NC3=C(Cl)C(=O)c4ncccc4C3=O)c(F)c2)CC1 | -61.2% (active) | 85.3% | 102% | 83.3% | 9.91% (active) | -59.7% (active) | 74.6% | -72% (active) | 34% | 
O=C(Nc1nc(-c2ccccc2Cl)cs1)c1cc(-c2ccccc2)nc2ccc(Cl)cc12 | 51.3% | 74.3% | 93.8% | 84.6% | 102% | 78.6% | 99.7% | 89.4% | 87.6% | 
Nc1nnc(C(=O)c2cnc3n(c2=O)CCCCC3)s1 | 96.7% | 92.4% | 103% | 101% | 108% | 98% | 102% | 101% | 118% | 
CC(=O)N1c2ccccc2NC2=C(C(=O)N(C)C2(C)C)C1C (stereo unspecified) | 50.2% | 91.1% | 73.4% | 61.6% | 21.9% | 18.6% | 80.3% | 80.1% | 14.2% | 
CCCCCCCCOc1ccc(/C=N/Nc2cc(C)nc3ccc(Cl)cc23)cc1 | 65.2% | 87.2% | 42.2% | -46.5% (active) | -63.4% (active) | -56.7% (active) | -37.3% (active) | -94% (active) | -36.2% (active) | 
CC1=CC[C@@H]2CC[C@]3(C)[C@H](CC[C@@H]4[C@@]5(C)CCCNC(C)(C)[C@@H]5CC[C@]43C)[C@H]2[C@@H]1C | 63.1% | 107% | 20.7% | 105% | -70.4% (active) | 96.1% | -14% (active) | -72.5% (active) | -93.5% (active) | 
CNC(=O)Nc1ccc(-c2nc(N3CCOCC3)nc3c2cnn3C2CCOCC2)cc1 | 17.5% | -12.4% (active) | -9.52% (active) | -11% (active) | 11.8% | -0.372% (active) | -1.33% (active) |  | 5.84% (active) | -27.6% (active)
O=C(O)/C=C\C(=O)N1C/C(=C\c2ccccc2Cl)C(=O)/C(=C/c2ccccc2Cl)C1 | -24.9% (active) | -85% (active) | 4.69% (active) | -24% (active) | -40.9% (active) | -87.2% (active) | 7.96% (active) |  | -67.4% (active) | 2.77% (active)
COc1ccc(C(O)c2cc3c(N)c(C(=O)Nc4ccc(Cl)cc4)sc3nc2C)cc1 (stereo unspecified) | 32.7% | 45.3% | 44.6% | 29.2% | 5.37% (active) | 7.8% (active) | 29.5% | 55.2% | 13.6% | 
COc1ccc(-c2nn(Cc3ccccc3)c3c2-c2oncc2CC3)cc1OC | 105% | 131% | 112% | 120% | 95.6% | 98.9% | 96.8% | 97.8% | 136% | 
CN(C)C(=O)c1cc2cnc(Nc3ccc(-c4csc5c(=O)cc(N6CCOCC6)oc45)cc3)nc2n1C1CCCC1 | -10.2% (active) | 2.17% (active) | -29% (active) | -30.4% (active) | -26.4% (active) | -65.1% (active) | -36.8% (active) | -1.22% (active) | -84.3% (active) | 
Clc1cc(Cl)cc(N2N=C(c3cccc(Nc4ccncc4)c3)CC2c2ccccc2)c1 (stereo unspecified) | 82.8% | 93.1% | 78% | 43.6% | -76.1% (active) | 65.2% | 45.5% | 86.3% | -49.7% (active) | 
CO[C@@H]1[C@H](N(C)C(=O)c2ccccc2)C[C@@H]2O[C@]1(C)n1c3ccccc3c3c4c(c5c6ccccc6n2c5c31)C(=O)NC4=O | 44.2% | 29% | 38.9% | 28.5% | 48.2% | 21.2% | 27.3% |  | 2.3% (active) | 4.48% (active)
O=C(Nc1ccc(Nc2ncccn2)cc1)NC1C=c2ccccc2=CC1 (stereo unspecified) | 104% | 96.7% | 111% | 113% | 104% | 99.3% | 93.1% | 104% | 123% | 
COc1ccc(OC)c(/C=C/[C@H]2O[C@@H](C)[C@H](O)[C@@H]2O)c1 | 99.6% | 96.1% | 97.5% | 106% | 106% | 91.7% | 99.4% |  | 111% | 94.7%
O=C(Nc1ccc2ncnc(Nc3ccc(Oc4cccc(F)c4)c(Cl)c3)c2c1)c1ccc(CN2CCOCC2)cc1 | 20.1% | 52% | 60.7% | 17.9% | 38.8% | 6.89% (active) | 33.6% | 42.2% | 40.1% | 
CCSc1ccc2c(c1)N(CCCN1CCN(C)CC1)c1ccccc1S2 | 74.2% | 90.5% | 73.1% | 69.8% | 9.17% (active) | 70.3% | 53.6% | 43.2% | -62.1% (active) | 
Cc1cc(C)n(Nc2nc3ccccc3[nH]c2=O)c(=O)c1C#N | 89.8% | 89% | 100% | 93% | 100% | 93.3% | 96.9% | 96.5% | 113% | 
NC(=O)c1cccc(-c2cc(C(N)=O)ccc2Cl)c1 | 43.3% | 69.1% | 92.3% | 35.9% | 98.2% | 23.4% | 85% | 48.7% | 33.5% | 
C(=N\Nc1ncc(-c2cc3cc4c(cc3o2)OCO4)s1)/c1c[nH]c2ccccc12 | -25.8% (active) | -56.3% (active) | 26.7% | -18.4% (active) | -27.2% (active) | -42.2% (active) | -38.6% (active) | -40% (active) | -28.8% (active) | 
O=[N+]([O-])c1cccc(-c2nc(-c3ccc(Cl)cc3Cl)cn2-c2ccccc2)c1 | 20.8% | 18% | 157% | -75.4% (active) | -76.4% (active) | 12.8% | -32.9% (active) | -99.5% (active) | -36.5% (active) | 
CC(=O)OCCCCCNc1ccccc1 | 101% | 104% | 106% | 102% | 118% | 95.1% | 101% | 101% | 107% | 
